Assay results from PubChem BioAssay AID1860 (The Scripps Research Institute Molecular Screening Center, 2009).
The list shows a part of the results. The source made the active and inactive calls. Rule as the data show it: active = inhibition above about 8%; inactive = the rest.

These compounds were tested on VIM-2 metallo-beta-lactamase [Pseudomonas aeruginosa] (assay: P. aeruginosa VIM-2 enzyme inhibition – biochemical, epi-absorbance, HTS, confirmation (AID 1860;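 also: 0% = enzyme with vehicle and 100% = no enzyme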)). Conditions: purified VIM-2 enzyme, nitrocefin absorbance; at 5.6 µM; active compounds read high.

inhibition, active:
Nc1c(C(=O)c2cccs2)sc2nsc(SCCN3CCCCC3)c12 31.7%
Cc1nn(C)cc1N1C(=O)c2cccc3c(N)ccc(c23)C1=O 35.2%
Cc1cc2nc3c(=O)n(Cc4ccccc4)c(=O)[nH]c3nc2cc1N 16.6%
CCC(=C/c1sc2ccc3ccccc3c2[n+]1C)/C=C1\Sc2ccc3ccccc3c2N1C 12%
CN1C(=O)c2cccc3c(N)ccc(c23)C1=O 48.4%
c1ccc(-c2nccc(-c3ccc(-n4cnc5ccccc54)cc3)n2)nc1 71.7%
COc1cc(/C=C2/SC(=S)N(Cc3ccccc3)C2=O)cc(OC)c1O 13.7%
Oc1ccc2ccc3cccc[n+]3c2c1 30.2%
C/C(=N\Nc1ccc(S(N)(=O)=O)cc1[N+](=O)[O-])c1cccs1 17.3%

inhibition, inactive:
NC(=O)c1ccc(NC(=O)COC(=O)c2c3c(nc4ccccc24)/C(=C\c2ccc4c(c2)OCO4)CCC3)cc1 -0.41%
NS(=O)(=O)c1ccc(NC(=O)COC(=O)c2c3c(nc4ccccc24)/C(=C\c2ccc4c(c2)OCO4)CCC3)cc1 -1.18%
